From the supplement of paper PMC6555819

Experiments:
Test in all cases: PBM binding z-score (relative to random genomic background probes); higher = stronger binding; sequences stand for … in GC…GCGATTGACAGCGTAGAATGAAGG
[1] = system: PPARg:RXRa DBDmut IVT, anti-RXR (DBD mutation: RXRa K156A/R161A, NR concentration 270 nM, RXRa partner concentration 90 nM)
Outline: (§1)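 Random background probes are the reference for binding z-scores. These scores derive from regression-normalized fluorescence on custom Agilent 4×180K protein-binding microarrays incubated 1 h with ligand-free nuclear receptor dimers. Binding was detected with antibodies against each partner (one per run).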

[2] = system: PPARg:RXRa IVT, anti-PPARg (NR concentration 270 nM, RXRa partner concentration 90 nM)
Outline: as §1

[3] = system: PPARg DBDmut:RXRa IVT, anti-PPARg (DBD mutation: PPARg1 K132A/R137A, NR concentration 270 nM, RXRa partner concentration 90 nM)
Outline: as §1

[4] = system: PPARg DBDmut IVT, anti-PPARg (DBD mutation: PPARg1 K132A/R137A, NR concentration 270 nM)
Outline: as §1

[5] = system: PPARg homodimer (NR concentration 180 nM)
Outline: as §1

[6] = system: PXR:RXRa (NR concentration 270 nM, RXRa partner concentration 90 nM)
Outline: as §1

[7] = system: PXR homodimer (NR concentration 270 nM)
Outline: as §1

[8] = system: RARa:RXR (NR concentration 270 nM, RXRa partner concentration 90 nM)
Outline: as §1

[9] = system: RARa homodimer (NR concentration 270 nM)
Outline: as §1

[10] = system: RARb:RXRa (NR concentration 270 nM, RXRa partner concentration 90 nM)
Outline: as §1

[11] = system: RARb homodimer (NR concentration 270 nM)
Outline: as §1

[12] = system: RARg:RXRa (NR concentration 270 nM, RXRa partner concentration 90 nM)
Outline: as §1

[13] = system: RARg homodimer (NR concentration 270 nM)
Outline: as §1

[14] = system: RXRa DBDmut IVT, anti-RXR (DBD mutation: RXRa K156A/R161A, NR concentration 90 nM)
Outline: as §1

[15] = system: RXRa homodimer (NR concentration 180 nM)
Outline: as §1

[16] = system: THRa:RXRa (NR concentration 90 nM, RXRa partner concentration 90 nM)
Outline: as §1

[17] = system: THRa homodimer (NR concentration 90 nM)
Outline: as §1

[18] = system: VDR homodimer (NR concentration 270 nM)
Outline: as §1

| Sequence | PBM binding z-score [1] | PBM binding z-score [2] | PBM binding z-score [3] | PBM binding z-score [4] | PBM binding z-score [5] | PBM binding z-score [6] | PBM binding z-score [7] | PBM binding z-score [8] | PBM binding z-score [9] | PBM binding z-score [10] | PBM binding z-score [11] | PBM binding z-score [12] | PBM binding z-score [13] | PBM binding z-score [14] | PBM binding z-score [15] | PBM binding z-score [16] | PBM binding z-score [17] | PBM binding z-score [18] |
| --- | --- | --- | --- | --- | --- | --- | --- | --- | --- | --- | --- | --- | --- | --- | --- | --- | --- | --- |
| ATATGTAGGTTACATCCGCGTCATTCAGGCTATG | 7.33 | 7.28 | 2.01 | 1.99 | 0.907 | 0.229 | 0.0394 | 0.412 | 0.447 | 0.941 | 0.571 | 0.929 | 1.09 | 0.366 | 0.901 | 0.526 | 0.124 | 0.163 |
| CGTCCAAGGTCAAGGCTAGGTCAGTGAAAGCATT | 3.68 | 4.19 | -0.104 | -0.338 | 5.83 | 5.03 | 1.42 | 6.19 | 1.29 | 5.43 | 4.89 | 7.82 | 7.4 | 3.43 | 6.77 | 4.49 | 3.29 | 2.58 |
| CGTCCAAGGTCAGAGAGGTGAGTGAATGCCGAGT | 2.79 | 3.19 | -0.199 | -0.145 | 3.3 | 3.15 | 1.96 | 3.43 | 0.424 | 4.78 | 3.85 | 4.7 | 5.44 | 3.06 | 3.79 | 3.81 | 2.28 | 2.26 |
| TCATATAGGTAAAAGTGAAAGTCGAACGATATGA | 3.02 | 2.69 | 1.14 | 1.16 | 0.424 | 0.212 | 0.0345 | 0.234 | 0.539 | 0.22 | -0.485 | 0.288 | 0.384 | 0.791 | 0.523 | -0.171 | -0.456 | -0.103 |
| ATCTCTAGGTAACAAGTTCAATGAAAGAGAGGAC | 3.6 | 3.31 | 1.41 | 1.75 | 1.45 | 2.68 | 3.18 | 1.75 | 1.83 | 2.18 | 2.24 | 2.06 | 1.8 | 2.15 | 1.31 | 1.76 | 1.19 | 3.97 |
| ACTATTAGTTGACTTAGGGCGACCGATACGACGC | 0.407 | 0.174 | 1.73 | 1.51 | 0.828 | -0.0513 | 0.0652 | 0.194 | 0.515 | 0.512 | 0.553 | 0.564 | 0.841 | 1.02 | 0.421 | 1.12 | 0.262 | 0.166 |
| ACAGACAGGTGAGTGAATGTAACTCAGCTGGACG | 0.386 | 0.325 | -0.206 | -0.309 | -0.0515 | -0.136 | 0.0208 | 0.0204 | -0.0735 | 0.384 | -0.316 | 0.386 | 0.453 | -0.311 | 0.676 | 0.0176 | -0.644 | -0.199 |
